# Experimental data as given in PubChem BioAssay (NCI).
# About 83,000 compounds went through this panel and 20% of them were active in at least one assay; those are over-represented in the sample as a whole.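 Method: cells in 96-well plates; compound added at one concentration; 48 h incubation; percent growth measured; values under 10 scored active.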 Values without a mark were called inactive. The source made the active and inactive calls.
# How the values were obtained:
# Assay in all cases: NCI-60 one-dose screen, 48 h (100 = growth as untreated, 0 = no growth, -100 = all killed)
# HCT-15 colon = conditions: 10 µM unless noted
# HT29 colon = conditions: 10 µM unless noted
# SNB-75 CNS = conditions: 10 µM unless noted
# SNB-19 CNS = conditions: 10 µM unless noted
# U251 CNS = conditions: 10 µM unless noted
# PC-3 prostate = conditions: 10 µM unless noted
# SK-MEL-5 melanoma = conditions: 10 µM unless noted
# UACC-62 melanoma = conditions: 10 µM unless noted
# LOX IMVI melanoma = conditions: 10 µM unless noted
# SK-MEL-28 melanoma = conditions: 10 µM unless noted
# SK-MEL-2 melanoma = conditions: 10 µM unless noted
# EKVX NSCLC = conditions: 10 µM unless noted
# SN12C renal = conditions: 10 µM unless noted
# UO-31 renal = conditions: 10 µM unless noted
# TK-10 renal = conditions: 10 µM unless noted
# A498 renal = conditions: 10 µM unless noted
# CCRF-CEM leukemia = conditions: 10 µM unless noted
# MOLT-4 leukemia = conditions: 10 µM unless noted
# ACHN renal = conditions: 10 µM unless noted
# CAKI-1 renal = conditions: 10 µM
Compound,growth (HCT-15 colon),growth (HT29 colon),growth (SNB-75 CNS),growth (SNB-19 CNS),growth (U251 CNS),growth (PC-3 prostate),growth (SK-MEL-5 melanoma),growth (UACC-62 melanoma),growth (LOX IMVI melanoma),growth (SK-MEL-28 melanoma),growth (SK-MEL-2 melanoma),growth (EKVX NSCLC),growth (SN12C renal),growth (UO-31 renal),growth (TK-10 renal) [%],growth (A498 renal),growth (CCRF-CEM leukemia),growth (MOLT-4 leukemia) [%],growth (ACHN renal),growth (CAKI-1 renal)
O=C(/C=C/c1ccccc1)Oc1ccc(/C=C/c2cc(OC(=O)/C=C/c3ccccc3)cc(OC(=O)/C=C/c3ccccc3)c2)cc1,103%,90.1%,80.5%,96.2%,94.9%,87.5%,107%,103%,98.4%,107%,105%,99.1%,106%,82.9%,87,91.3%,91.1%,86.8,–,–
Cc1nccc2c3ccc(OCc4cn(Cc5ccc(Br)cc5)nn4)cc3n(CCCc3ccccc3)c12,92.8%,80.7%,42.3%,47.3%,82.3%,77.9%,81.1%,82.1%,93.3%,99.4%,80.7%,85.5%,92.1%,71.2%,101,91%,83.1%,90.8,–,–
CCc1c(C)c2cc3nc(NCc4ccccc4)oc3c(C)c2oc1=O,74.7%,60.5%,36.2%,59.2%,54.8%,73.3%,75.9%,47.1%,80.4%,72.9%,83.6%,77.1%,73.5%,80.1%,77.6,49.2%,79.6%,71.9,–,–
O=C(O)c1ccc(-n2cc(/C=N/Nc3ccc(Cl)cc3)c(-c3ccc(F)c(F)c3)n2)cc1,52.1%,93.4%,89.6%,86.6%,81.1%,60.2%,72.3%,39.1%,44.2%,73.6%,75.5%,59.7%,93.2%,46%,94.1,49.9%,32.3%,37.6,–,–
Nc1c(C(=O)O)[nH]c(=O)[nH]c1=O,104%,92.7%,98%,104%,91.9%,94.4%,103%,89%,97.6%,109%,99.5%,105%,98.3%,94.2%,103,106%,–,96.2,–,–
COc1ccc2c(c1)OC(N(C(C)=O)C(C)=O)=C(C#N)C2c1ccc(F)cc1 (stereo not drawn),24.9%,8.69% (active),8.71% (active),28.6%,30.8%,21.9%,18.9%,34.5%,47.7%,64.4%,25.1%,47.9%,51.5%,45.8%,71.2,12.8%,10.9%,28.7,–,–
CCOC(=O)C1=C(N)Oc2cc(OC)ccc2C1c1ccc(F)c(F)c1 (stereo not drawn),22.3%,2.96% (active),5.44% (active),28.1%,28.2%,26.8%,12.8%,25.5%,43.8%,63.2%,11.8%,40.1%,47.1%,44.2%,63.3,4.52% (active),20.4%,28.6,–,–
Nc1nccc(=S)[nH]1,98.7%,75.3%,94%,104%,102%,102%,111%,90%,100%,106%,97.7%,101%,101%,98.3%,95.6,108%,113%,92.8,–,–
O=C(O)c1ccc(-c2nn(-c3ccc(C(=O)O)cc3)cc2/C=N/Nc2c(F)c(F)cc(F)c2F)cc1,107%,99.6%,105%,110%,104%,101%,107%,106%,100%,104%,99.1%,103%,107%,92.4%,98.1,115%,97.9%,92.8,–,–
COc1ccc(-c2nn(-c3ccc(NC(=O)c4ccc(Cl)c(C(F)(F)F)c4)cc3)cc2-c2ccncc2)cc1Cl,-26% (active),-39.5% (active),31.1%,42.7%,13.5%,23.2%,-69.3% (active),-14.6% (active),-63.9% (active),50.2%,4.6% (active),34.8%,44.3%,-26.8% (active),–,-5.21% (active),23.4%,–,27.3%,-33.6% (active)
O=c1cc(Cl)[nH]c(=O)[nH]1,107%,83.6%,100%,107%,97.5%,98.4%,101%,86.3%,101%,105%,91.8%,104%,107%,96.4%,98.1,100%,111%,88.5,–,–
CC(=O)c1cc2c(c(O)c1C)C(=O)C(=O)c1c(O)cccc1-2,-61.3% (active),-15.5% (active),-98.2% (active),-85.9% (active),-94.5% (active),-26.4% (active),-97.9% (active),-71.6% (active),-49.2% (active),-87.2% (active),-72.7% (active),-42.3% (active),-41.4% (active),-97.3% (active),–,-80.6% (active),0.77% (active),–,-90.3% (active),-79.6% (active)
COc1ccc(-c2nn(-c3ccc(NC(=O)c4cc(C(F)(F)F)cc(C(F)(F)F)c4)cc3)cc2-c2ccncc2)cc1Cl,46%,53.7%,72.5%,85.7%,52.7%,45.1%,69.1%,55.6%,46.4%,79.9%,89.9%,70.3%,77.2%,44.6%,–,45.8%,59%,62.2,61.9%,41.2%
O=S1(=O)N(CCNc2nccc(-c3c(-c4cccc(O)c4)nc4sccn34)n2)CCN1Cc1ccccc1,55.7%,37%,70.4%,113%,69%,63%,30.6%,20.7%,28.6%,60.2%,19.2%,90.9%,64.1%,43.8%,–,-20.9% (active),31.9%,63.1,41.1%,39.4%
CC(C)(C)C(=O)/C=c1/[nH]c(=O)/c(=C/c2ccccc2O)s1,33.8%,72.2%,66.5%,66.5%,27.8%,53.4%,42%,58.3%,40%,69.6%,67.6%,61.1%,58.2%,67.4%,–,55.6%,57.8%,–,74.5%,81.1%
CN(C)CCS(=O)(=O)Nc1cc(-c2ccc3ncnc(Nc4ccc(F)c(Cl)c4)c3c2)cnc1Cl,-2.7% (active),2.45% (active),9.33% (active),41.6%,-40.6% (active),6.17% (active),-71.9% (active),-2.94% (active),-58.5% (active),-31.6% (active),-53.4% (active),-9.17% (active),22.6%,-61.2% (active),–,-78% (active),0.907% (active),–,20.2%,-30.6% (active)
COc1ccc(-c2nn(-c3cccc(Cl)c3)cc2-c2cc(-c3ccc(Br)cc3)[nH]c(=O)c2C#N)cc1,71.1%,108%,-37.1% (active),90.6%,90%,86%,91%,88%,69.6%,99.6%,122%,88.4%,67.9%,87.3%,–,102%,75.4%,76,91.8%,82.9%
